# Test results published in PubChem BioAssay AID2685 (National Center for Advancing Translational Sciences (NCATS), 2010).
# Among all 320,000 compounds or so, about 2,100 (0.66%) were called active. About 53% were inconclusive and are not listed. The call rests on the fitted dose curve; in most records, active means well fitted inhibition curve with a large enough effect in the signal ratio, with a control signal flat (not every such curve was filed as active); inconclusive means small, poorly fitted or top-dose-only effect, or effect the other way, or a change in a side signal; inactive means flat fitted curve, though single readings scatter; the % refers to the signal ratio. For the sample, actives were picked, then their nearest neighbours and some compounds at random.
# Test: qHTS Assay for Lipid Storage Modulators in Drosophila S3 Cells;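 on cell number change: cells counted by Cell Tracker Red CMTPX staining in the red channel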; on lipid storage change, negative = inhibition: on the % scale 0 is the no-effect control and ±100 the full control effect
# Settings: BODIPY lipid droplet fluorescence, 18-24 h, cells fed with added oleic acid; cell number change: measured here: cell count max response; series mostly up to 46.1 µM; lipid storage change, negative = inhibition: at the top concentration
# Method in brief: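 Drosophila S3 cells loaded with oleic acid (400 uM, as added) and compounds at several concentrations; lipid droplets imaged by 488-nm laser-scanning cytometry, 500–530 nm intensity and object ratio to cell channel. Percent activity normalized to 20 uM Triacsin C.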
# Potency means the concentration at half of the fitted maximal effect.
SMILES,"lipid storage change, negative = inhibition",cell number change [%],Potency,outcome
COC(=O)[C@H](CC(C)C)NC(=O)N1CCCCC1C (some centres not stated),-12.3% (inactive),-11.4,–,–
CC(C)(C)NC(=O)COC(=O)c1cc(S(=O)(=O)N2CCCCC2)ccc1N1CCOCC1,-8.17% (inactive),–,–,–
CCOc1cc(C(=O)N2CCC(CC3CC(c4cccc(Br)c4)=NO3)(C(=O)NCC3CCCCC3)CC2)cc(OCC)c1OCC (configuration not stated),–,23.9,2.06 µM (active),–
O=C(O)C(CCCCN1C(=O)c2ccccc2C1=O)N1C(=O)c2ccccc2C1=O (configuration not stated),–,-7.36,29.1 µM (active),–
COCCCNC(=O)CC(NS(=O)(=O)c1ccc(Cl)cc1)c1ccco1 (configuration not stated),–,–,32.6 µM (active),–
CCOC(=O)Cc1csc(N/N=C/c2ccc(C(F)(F)F)cc2)n1,-8.86% (inactive),-3.51,–,–
COc1ccccc1N1CCN(C(=O)c2ccc(S(=O)(=O)N3CCCCCC3)cc2)CC1,-13% (inactive),-9.51,–,–
CNC(=O)c1ccc(NC(=O)CC23CC4CC(CC(C4)C2)C3)cc1,–,12.8,–,inactive
O=C(O)CCCCCCCCCC[n+]1ccccc1,–,3.19,–,inactive
C/C(=N\NC(=O)c1cccc(S(=O)(=O)N2CCOCC2)c1)c1ccc(OC(F)F)cc1,24.9% (inactive),8.64,–,–
Cc1ccc(-n2c(O)c(/C=N/n3cnnc3)c3ccccc3c2=O)cc1,5.77% (inactive),9.27,–,–
O=[N+]([O-])c1ccc(N/N=C/c2sc(N3CCOCC3)nc2-c2ccccc2)c(S(=O)(=O)Nc2ccccc2Cl)c1,–,–,1.03 µM (active),–
COc1cccc(C2=NOC(C(=O)N3CCN(Cc4ccccc4)CC3)C2)c1OC (configuration not stated),–,-0.697,–,inactive
O=c1[nH]c2ccccc2nc1Cc1ccc(Cl)cc1,–,6.67,–,inactive
COc1ccc(NC(C)=O)cc1NC(=O)c1ccc(Cl)cc1,0.28% (inactive),11.7,–,–
COc1ccccc1N1CCN(C(=O)C(=O)c2cn(CC(=O)N3CCCC3)c3ccccc23)CC1,-17.6% (inactive),-2.59,–,–
O=c1c(Cl)c2oc3ccccc3nc-2c2ccccc12,–,13.2,11.6 µM (active),–
CC(C)(C)OC(=O)NCCCCCO,4.7% (inactive),-1.04,–,–
CCCN1CCN(C(=O)c2noc3c2COc2ccc(C)cc2-3)CC1,-30.8% (inactive),-19.6,–,–
COc1ccccc1NC(=O)N1C2CCCC1CC(NC(=O)c1ccccc1)C2 (configuration not stated),-1.34% (inactive),9.36,–,–
Cc1cc(C)c(NC(=O)c2cc(C(=O)O)ccc2C(=O)O)c([N+](=O)[O-])c1,2.67% (inactive),2.4,–,–
O=C(O)CC1C(=O)NCCN1CCCc1ccccc1 (configuration not stated),–,–,–,inactive
COc1ccc([N+](=O)[O-])cc1NC(=O)c1ccccc1N(C)S(C)(=O)=O,-5.45% (inactive),-12.5,–,–
CCCNC(=O)c1cccc(Br)c1,–,–,–,inactive

SMILES,"lipid storage change, negative = inhibition",cell number change [%],Potency,outcome
COC(=O)c1cc(C)sc1NC(=O)CC1Nc2ccccc2NC1=O (configuration not stated),–,-20.6,16.4 µM (active),–
COc1cccc(C2/C(=C(\O)c3c(C)nc4c(C)cccn34)C(=O)C(=O)N2CCCN(C)C)c1 (configuration not stated),6.42% (inactive),-2.27,–,–
CC(C)(CNC(=O)c1cc([N+](=O)[O-])ccc1N1CCC(Cc2ccccc2)CC1)N1CCOCC1,–,7.52,20.6 µM (active),–
Cc1ccc(S(=O)(=O)N2CCC(C(=O)N[C@@H](C)C(=O)NCCc3ccccc3)CC2)cc1,11.5% (inactive),4.36,–,–
COC(=O)c1ccc(COC(=O)Cc2n[nH]c(=O)c3ccccc23)cc1,16% (inactive),–,–,–
C=CCn1c(SCC(=O)NCc2ccc3c(c2)OCO3)nnc1C1CCCCC1,-2% (inactive),-24,–,–
CN1c2ccccc2C(O)=C(C(=O)Nc2ccccc2)S1(=O)=O,–,–,–,inactive
CCc1ccc(C(=O)COC(=O)CNC(=O)COc2ccccc2)cc1,-0.983% (inactive),-0.597,–,–
O=C1Nc2ccc(Br)cc2C1(O)Cc1ccncc1 (configuration not stated),14.5% (inactive),16.8,–,–
Cc1cc2oc(=O)sc2cc1NS(=O)(=O)c1ccccc1,–,5.22,7.31 µM (active),–
CCCCc1c(O)nc2sccn2c1=O,15.8% (inactive),–,–,–
O=C(CSc1n[nH]c(-c2cc(Cl)ccc2Cl)n1)NCCN1C(=O)CSC1=O,–,-24.6,18.4 µM (active),–
CC(=O)c1cccc(NC(=O)Nc2ccc(C(=O)N3CCCC3)cc2)c1,–,14.3,–,inactive
COc1ccc(CCNC(=O)C(=O)N2CCCCC2)cc1OC,-1.78% (inactive),6.42,–,–
CSC(=NC1CCCCC1)NS(=O)(=O)c1ccccc1,-23.2% (inactive),–,–,–
O=C(O)c1c(-n2cccc2)sc2c1CCCC2,11.6% (inactive),1.31,–,–
O=C(Cc1ccccc1Cl)NCCCn1ccnc1,-1.3% (inactive),-1.19,–,–
O=C(c1ccco1)N1N=C(c2ccc3nccnc3c2)CC1c1ccccc1 (configuration not stated),2.86% (inactive),13.8,–,–
Cc1ccccc1NC(=O)C(C)Sc1nnc(-c2ccncc2)n1CC1CCCO1 (configuration not stated),–,3.95,2.31 µM (active),–
CC(=O)Nc1cccc(C(=O)NCCc2ccco2)c1,20.2% (inactive),7.92,–,–
CCC(C)NC(=O)c1c(N)n(/N=C/c2ccccn2)c2nc3ccccc3nc12 (configuration not stated),16.9% (inactive),8.8,–,–
O=[N+]([O-])c1cc([N+](=O)[O-])c(N2CCCCCC2)cc1NCCO,-14% (inactive),-19.4,–,–
CCOC(=O)[C@H]1[C@H]2COc3cc(OC)ccc3[C@@H]2N2C(=O)c3cc(OC)ccc3NC(=O)[C@@]12C,–,-12.2,–,inactive
Cc1nn(C)c(Cl)c1CN1CCN(CCC(C)C)C(CCO)C1 (configuration not stated),-10.1% (inactive),11.3,–,–
